Reference: the supplement of paper PMC10105736
Values without a mark were called inactive.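 The calls were made as follows: active = MAPPIT score above the 99th percentile of random reference set scores in the same batch; inactive = at or below it.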

Tests used:
Assay in all cases: MAPPIT interaction score (arbitrary units); higher = stronger binary interaction signal, active = hit call of the paper
lwr = settings: MAPPIT configuration: N-N
kappaB-Ras = settings: MAPPIT configuration: N-N; pair source set: DPIM
laza = settings: MAPPIT configuration: N-N; pair source set: screen_2
jvl = settings: pair source set: RRS
lola = settings: pair source set: RRS
l(3)neo38 = settings: MAPPIT configuration: N-N; pair source set: Lit-BS-16
isoQC = settings: MAPPIT configuration: N-N; pair source set: DPIM
mal = settings: MAPPIT configuration: N-N; pair source set: Lit-BS-16
otp = settings: MAPPIT configuration: N-N; pair source set: screen_2
ix = settings: pair source set: Lit-BM-16
ihog = settings: pair source set: Lit-BM-16
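Also: HEK293T cells with Epo stimulation, STAT-responsive firefly luciferase reporter, fold induction versus unstimulated cells divided by the larger fold induction of two negative controls lacking either bait or prey.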

B1: CG12259 (protein)
chain: MAHYKGAASEAGRAAQLMKKREIQQQEIEFRKKKIEEELKLDKIENKFATHYDAVEQQLKSSTIGLVTLDEMKAKQEDIVREREKKLAQKKDEKDREKQRALEAIQAEKNKQKRQIQALSFNLDDDEEEEEEDDEDHDKKQLKIKQEDQPKPKWTEIKEDILPIKKKKICKNPDVDTSFLPDREREEQENRLREQLRQEWVMQQAELKDEDISITFSYWDGSGHRRNVLMKKGNSIYQFLQKCLELLRKEFIELKTVMADQLMYVKEDLILPHHYSFYDFIVTKARGKSGPLFQFDVHDDVRMISDASVEKEESHAGKVLLRSWYERNKHIFPASRWEPYDPTKSYDKYTIKDKDKSKK
In the case of B1, the MAPPIT interaction score (lwr; pair source set: Finley_Y2H) is reported as 0.18.

B2: Cp1 (protein)
chain: MNHLGVFETRFRPRTRHKSQRAQLIPEQITMRTAVLLPLLALLAVAQAVSFADVVMEEWHTFKLEHRKNYQDETEERFRLKIFNENKHKIAKHNQRFAEGKVSFKLAVNKYADLLHHEFRQLMNGFNYTLHKQLRAADESFKGVTFISPAHVTLPKSVDWRTKGAVTAVKDQGHCGSCWAFSSTGALEGQHFRKSGVLVSLSEQNLVDCSTKYGNNGCNGGLMDNAFRYIKDNGGIDTEKSYPYEAIDDSCHFNKGTVGATDRGFTDIPQGDEKKMAEAVATVGPVSVAIDASHESFQFYSEGVYNEPQCDAQNLDHGVLVVGFGTDESGEDYWLVKNSWGTTWGDKGFIKMLRNKENQCGIASASSYPLV
In the case of B2, the MAPPIT interaction score (kappaB-Ras) is reported as 0.259.

B3: Es2 (protein)
chain: MSATTRTPATPGTPGTPGSLAMEVARVQNSALAEFKKPTAMVRHKNKPKILTEEKYIEEMSKIIQRDFFPDLERLRAQNDYLDAESRRDFVQMAEIRERYSLGRISGTGRSTSRRNNAMSPATFETPVSQAKCSNTPLPNSRATDTPFSTDGSEKSDAEGRDTTAKLSLDAFLQKYTSEDNQSFQEIIETAEAKLRQKYAVLYNHEKLSAEQLQRALMLPSIETQFEEPDPLRKIETWNYTNMNSIMYVPDGVEYTEEERVQLAERKQSIQHNATRLPDEAKHREMDTKKLNDEVPQNGAGGATATPKVRGFDLLRSPSPRPGEAFSPIMTWGEIDGTPFRLDGGDTPLRPTQGPSFRINENSRRENIAIALAERVSERMRNQKQMALDTARRNIGSPLIRTNMERLASMSPAAQLLATGKLGIRGTPRLRHTPSPMSGRKRKVTPGVVRSTNTPILGEPKPKQQAKISTPAKNVTIDTGSTLTDDLLKIPTKRRTAADFF
In the case of B3, the MAPPIT interaction score (laza) is reported as 0.373.

B4: TH1 (protein)
chain: MEVEYDDSGWQGRAKGQTNPEETLEDNPQKTIQECLEKFLTPDYIMEPGIFTQLKRYFQSGGSPEEVISMLSENYKAVAQMANLLAEWLILAGVKVTEVQAMVENHLKEMILKSFDPKKADTIFTEEGETPDWLTEMIDHYTWRSLIYRLAEEYPDCLMLNFTIKLISDAGFQSEITSISTAAQQIEVFSRVLKTSIVKFLNNPDDVHGAIQECARMVCHGQHTYVYSQVLIQVLSQEQKGGFNMKRLSQEIIKYALQNNQNVTPITMALNGSAVYPQACQALTSMLTRNTLNPADITVLFRNYSGSDPPPIDLIRNPQFLELLVDALFRSGVKINPEHKPKYMFLLAYASAVIDQPAKKRPMTERMLNKEELKSTIQAIEKAHTICNVDQGSTELIAELQTLYNCIKYPVVGVGVIRWIENVVMEPSYFKLSTDSCPTHLAVLDEVAAVHPTLQQQILFLLIRLFESKQDELEILVQLEMKKMILDRMVNLLTRGCVVPVLRYIKQCCAIEDTDISLIRYFVTEVLETITHPYSPEFVQLFLPMVENEEITGTMRGEGDNDPVSEFIVHCKAHYTTV
In the case of B4, the MAPPIT interaction score (jvl; MAPPIT configuration: N-C) is reported as 0.00492 and the MAPPIT interaction score (jvl; MAPPIT configuration: N-N) is reported as -0.0162.

B5: CG3262 (protein)
chain: MERLLINTIWRSYATKLTGSQVKLMARGLPKKQPIIGVQDIIVVASGKGGVGKSTVAVNFACSLAKLGKRVGLLDGDIFGPTIPLLMNVHGEPVVNDKNLMIPPQNYNVKCLSMGMLTPVETSVIWRGPLVMSAIQRLLKGTDWGLLDVLVIDTPPGTGDVHLSLSQHAPITGVILVTTPHTAAVQVTLKGASMYEKLNVPIFGVVENMKYTICQNCNQRLEFFKDSRISSLPRKLISLPLDSRIADSNESGVPVVIKYPDSKYSYLFTQLAEEITQILNEQRCNQNQNNSAH
For B5, the MAPPIT interaction score (lola; MAPPIT configuration: N-C) was 0.425 and the MAPPIT interaction score (lola; MAPPIT configuration: N-N) was 0.0633.

B6: Pdk1 (protein)
chain: MKCKSWSNKINNYVVRKIKSIKINGTQQQLQLPGSGASGIAAAAVITVASDCGENCSSNGTEHQQHFNIATTTATSATEATMPAMAKEKASATVSLGESNFRDINLKDLAVVVEAASRLHHQQNVCGCGAVSSTENNNNSRYGSSKYLTNGHTSPLAAAVASNSSSVATTPHCRMLHNCSLQQYQNDIRQQTEILDMLRQQHQQGYQSQQQQQQPQQQQEQQQQQEQSQQQQQLQNPAPRRSPNDFIFGRYIGEGSYSIVYLAVDIHSRREYAIKVCEKRLILRERKQDYIKREREVMHQMTNVPGFVNLSCTFQDQRSLYFVMTYARKGDMLPYINRVGSFDVACTRHYAAELLLACEHMHRRNVVHRDLKPENILLDEDMHTLIADFGSAKVMTAHERALATEHCSEQRRSNSDEDDEDSDRLENEDEDFYDRDSEELDDGDDEQQQEEMDSPRHRQRRYNRHRKASFVGTAQYVSPEVLQNGPITPAADLWALGCIVYQMIAGLPPFRGSNDYVIFKEILDCAVDFPQGFDKDAEDLVRKLLRVDPRDRLGAQDEFGYYESIRAHPFFAGIDWQTLRQQTPPPIYPYLPGVSQDEDFRSSYTVPGDLEPGLDERQISRLLSAELGVGSSVAMPVKRSTAKNSFDLNDAEKLQRLEQQKTDKWHVFADGEVILKKGFVNKRKGLFARKRMLLLTTGPRLIYIDPVQMIKKGEIPWSPDLRAEYKNFKIFFVHTPNRTYYLDDPEGYAIHWSEAIENMRKLAYGDPSSTSAVSCSSGSSNSLAVISNSSAASSSNSPTVKRSSPVNAPQASTASDNRTLGSTRTGTSPSKKTASK
Binder B6 has an MAPPIT interaction score (l(3)neo38) of 1.81.

B7: fd59A (protein)
chain: MHTSTDPMHTLHDSVSLSPPLIKSSRGGSSIGNGIGCSASSRTAAADAMSMGCDDSDIEPSSMGGSGAAGGNGDGSGSSGGPLVKPPYSYIALITMAILQSPHKKLTLSGICDFIMSRFPYYKDKFPAWQNSIRHNLSLNDCFIKVPREPGNPGKGNFWTLDPLAEDMFDNGSFLRRRKRYKRAPTMQRFSFPAVFGTLSPFWIRKPVPLVPVHFNVPNFNGSREFDVVHNPADVFDSALRADKKFNFFANAEASFYQGSQSGDKFDRLPFMNRGRGADVLDALPHSSGSGGGVGGGSESSRGSKYKSPYAFDVATVASAAGIPGHRDYAERLSAGGGYMDLNVYNDDADTEADAEAEGDDDSCEDKIDVESGNEQEDSHISDSVDSACTNRLDAPPEALIFEASAEASDSSPRRRFDSEPLVLRTSKQSSAKDFRIETLIGHHLHRGGSQEETSD
In the case of B7, the MAPPIT interaction score (isoQC) is reported as 0.602.

B8: cN-IIIB (protein)
chain: MGFDEKREPTGGRLRLQDIPALTQDHCRMRDPAEVERIINEFVIGGPERMQIVSDFDYTITKQRTEDGGAVPSSFGIFNACQSLPENFKAETDKLYHKYRPIEIDPHMPIAEKVQYMIEWWTKSGELTSGFPFDQSEIDQIASKYTHALRDRTHEFFADLQRLGIPTLVFSAGLGNSVVSVLRQANVLHPNVKVVSNFLQFRDGLLDGFQQPMIHTFNKNETVLNETSEYYDLVHTRDHIIVMGDSIGDADMASGVPASSHIMKIGFLFDHVEANMKKYMDTFDIVLVDDQTMDVPRTLLSLIEKQHKLNLEAPKQSSL
Work on B8 yielded an MAPPIT interaction score (mal) of 1.36 and an MAPPIT interaction score (otp) of -0.311.

B9: MED8 (protein)
chain: MQRDEKLFELTLDTVLQRLNDLKLAVLSMIQKLELEYETINWPTFLDNFAIISSHLTGLTKILAKEQCPPLRNRTVLPLLVSMDRDDTLINITEGRVPVFSHDIVPDYLRTRPDPITEQKMLQNEQKAANLTNDAAMKQVTQYNKVVSHVLDMVSKAREEWEIESSSRTGIQQTSSMADTQLLVAAVGMGKGLKLTNYGPGPGMMVPPSIRAPSPMGGPAMSPGNVQQQLGKAPSAVKTNIKSANQVHPFSR
Binder B9 has an MAPPIT interaction score (ix; MAPPIT configuration: N-C) of 3.01 and an MAPPIT interaction score (ix; MAPPIT configuration: N-N) of 2.19.

B10: pcs (protein)
chain: MSSAEDGELDPQIQIELENLNSATDEINKLEIELEEANSTFRILLNESTRRLKVSSKKLGNCIEKARPYYEALDKAREAQIECQKAAVKFQRANEIHAAAKETVALAEQRFMSNSHEWQFDNAWQEMLNHATQKVMDAETQKADCHAEHQRLTKLFNAAEQKLQQLEDRFRRSINKSRPYFEEKQVCQDQLQTQKNRIQELQQQVAGAKSTYSTALRNLERISEDIHRQRGDFPTPPGPREPGVGAELNSPTSSALPSLPDFQLELEKCDYPSIAGSQMSLGAKTPQAAAETEDEEDACDYDETGAGELRGVVDERDLEALRQKVKILAVRPIEGGDGQQQNDVWEHELKATVDKLDHLMMLKETAKRQQTNRLKSTEQRPDSLGAEALKRHCDVVEVKVTSCATTASLPVTPHHQLNHLAPPTPIKKLQQQLAPLPSVNVSMRELPLLARLSNELLDRSSAAFGGVRKTLRRRSLE
With B10 the MAPPIT interaction score (lwr; pair source set: Curagen_low_conf) was -0.177.

B11: ihog (protein)
chain: MTLLTSSLLLFSLLTSRLEAIPVLEKSPAHPAHSAHPAHPAHPAHPAHPSPGVRILRAPESLVAPLGDEVVLECETSLQPERFEWSHRSSRSPGAGFKYLKTGTAKANVSQEAAISRLRVLVRPDTLGEYRCVGWFGPLVVTSTIARLELASTSLVDAQESESPLQWRVSAGNSVLWSCGQQVQSNPSASWSYYRNGVEIKPEFIGTNGNLFLSNVSSESSGSYSCQATNPASGERIQLPGSLQLQVTPEQRSESKSPHLLRGQPSSQEITIREGSSLLLLCPGVGSPPPTVVWSSPDVVGAVKNKRSKVFGHALEISNTRVNDAGTYICFQDNGVRPALEHYIKVHVEQPPQIVRPPWADLTNEGDRLKLECKATGVPTPEIYWLLNGHSSIDDSEAELSNNFLILHSVLKRHAGYVQCFARNRLGEHSAGTLLQVNPKQIQEPRESGGTHRPKPNQGSRQKQMYPPTPPNVTRLSDESVMLRWMVPRNDGLPIVIFKVQYRMVGKRKNWQTTNDNIPYGKPKWNSELGKSFTASVTDLKPQHTYRFRILAVYSNNDNKESNTSAKFYLQPGAALDPMPVPELLEIEEYSETAVVLHWSLASDADEHLITGYYAYYRPSSSAGEYFKATIEGAHARSFKIAPLETATMYEFKLQSFSAASASEFSALKQGRTQRPKTSTTEEPTLQMGDRDTTTPSHNETFNMSPMLTGTIGGGAVLILLLISTCFCVCRRRNSRSRGNNPNKPRMAELRDDFVPLGNCSPTKQRQRTRHIHITLNPLAQQQQQALEEKNDTDQDAPYYQRPSSYDYDPTLRRMSSSSLRRSQRTLERAGGSNGSNNGNNNNLNQSAEAGSIENPGKPGRVLMKRPRLSSRSENLSSGSLNSVGV
B11 was tested, and the MAPPIT interaction score (ihog; MAPPIT configuration: N-C) was -0.576 and the MAPPIT interaction score (ihog; MAPPIT configuration: N-N) was -0.268.
